{"source": "PubChem BioAssay (NCI)", "assay_in_all_cases": "NCI-60 one-dose screen, 48 h (100 = growth as untreated, 0 = no growth, -100 = all killed)", "conditions_in_all_cases": "10 µM", "key": {"NCI-H23 lung": {"test_system": "NCI-H23 lung"}, "NCI-H226 lung": {"test_system": "NCI-H226 lung"}, "NCI-H322M lung": {"test_system": "NCI-H322M lung"}, "HOP-62 NSCLC": {"test_system": "HOP-62 NSCLC"}, "NCI-H460 lung": {"test_system": "NCI-H460 lung"}, "HOP-92 NSCLC": {"test_system": "HOP-92 NSCLC"}, "NCI-H522 lung": {"test_system": "NCI-H522 lung"}, "A549/ATCC NSCLC": {"test_system": "A549/ATCC NSCLC"}, "786-0 renal": {"test_system": "786-0 renal"}, "COLO 205 colon": {"test_system": "COLO 205 colon"}}, "note": "The panel holds about 83,000 compounds, 20% with a hit somewhere; the sample as a whole holds those more often.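 Results are percent growth after 48 hours of single-concentration exposure. 100 means growth as in untreated cells, lower positive values show inhibition; negative values down to -100 show cell death.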 A number with no mark means an inactive call. Calls of active or inactive are those of the source. Rule for the calls: active = growth percent below 10; inactive = the rest."}
{"smiles": "CC1=CSC2=NC(c3ccc(Cl)c(Cl)c3)=CC(c3ccc(Cl)cc3)N12", "note": "(stereo not given)", "values": [{"measurement": "growth", "setting": "NCI-H23 lung", "value": 32.3, "unit": "%"}, {"measurement": "growth", "setting": "NCI-H226 lung", "value": 38.1, "unit": "%"}, {"measurement": "growth", "setting": "NCI-H322M lung", "value": "-4.79% (active)"}, {"measurement": "growth", "setting": "HOP-62 NSCLC", "value": 30.9, "unit": "%"}, {"measurement": "growth", "setting": "NCI-H460 lung", "value": 53.7, "unit": "%"}, {"measurement": "growth", "setting": "HOP-92 NSCLC", "value": "-42.1% (active)"}, {"measurement": "growth", "setting": "NCI-H522 lung", "value": "-20.7% (active)"}, {"measurement": "growth", "setting": "A549/ATCC NSCLC", "value": 51.1, "unit": "%"}, {"measurement": "growth", "setting": "786-0 renal", "value": 22.3, "unit": "%"}, {"measurement": "growth", "setting": "COLO 205 colon", "value": 104, "unit": "%"}]}
{"smiles": "COc1ccc(-c2nnc(SCC(=O)c3ccccc3)o2)cc1", "values": [{"measurement": "growth", "setting": "NCI-H23 lung", "value": 91.2, "unit": "%"}, {"measurement": "growth", "setting": "NCI-H226 lung", "value": 97.5, "unit": "%"}, {"measurement": "growth", "setting": "NCI-H322M lung", "value": 107, "unit": "%"}, {"measurement": "growth", "setting": "HOP-62 NSCLC", "value": 84.5, "unit": "%"}, {"measurement": "growth", "setting": "NCI-H460 lung", "value": 105, "unit": "%"}, {"measurement": "growth", "setting": "HOP-92 NSCLC", "value": 89.2, "unit": "%"}, {"measurement": "growth", "setting": "NCI-H522 lung", "value": 83.9, "unit": "%"}, {"measurement": "growth", "setting": "A549/ATCC NSCLC", "value": 98.1, "unit": "%"}, {"measurement": "growth", "setting": "786-0 renal", "value": 79.4, "unit": "%"}, {"measurement": "growth", "setting": "COLO 205 colon", "value": 107, "unit": "%"}]}
{"smiles": "COc1ccc(Cn2cc3c(c2-c2ccccc2)CC(C)(C)c2cnoc2-3)cc1", "values": [{"measurement": "growth", "setting": "NCI-H23 lung", "value": 34.4, "unit": "%"}, {"measurement": "growth", "setting": "NCI-H226 lung", "value": 52.4, "unit": "%"}, {"measurement": "growth", "setting": "NCI-H322M lung", "value": 34.1, "unit": "%"}, {"measurement": "growth", "setting": "HOP-62 NSCLC", "value": 34.2, "unit": "%"}, {"measurement": "growth", "setting": "NCI-H460 lung", "value": "9.42% (active)"}, {"measurement": "growth", "setting": "HOP-92 NSCLC", "value": 59.9, "unit": "%"}, {"measurement": "growth", "setting": "NCI-H522 lung", "value": 43.3, "unit": "%"}, {"measurement": "growth", "setting": "A549/ATCC NSCLC", "value": 49.6, "unit": "%"}, {"measurement": "growth", "setting": "786-0 renal", "value": 35.4, "unit": "%"}, {"measurement": "growth", "setting": "COLO 205 colon", "value": "2.39% (active)"}]}
{"smiles": "COc1cc(OC)cc(-c2n/c(=C\\c3c(O)[nH]c4ccc(OC)cc34)cc3c2=Nc2ccccc2-3)c1", "values": [{"measurement": "growth", "setting": "NCI-H23 lung", "value": 65.8, "unit": "%"}, {"measurement": "growth", "setting": "NCI-H226 lung", "value": 92.4, "unit": "%"}, {"measurement": "growth", "setting": "NCI-H322M lung", "value": 102, "unit": "%"}, {"measurement": "growth", "setting": "HOP-62 NSCLC", "value": 99.1, "unit": "%"}, {"measurement": "growth", "setting": "NCI-H460 lung", "value": 12.8, "unit": "%"}, {"measurement": "growth", "setting": "HOP-92 NSCLC", "value": 68.6, "unit": "%"}, {"measurement": "growth", "setting": "NCI-H522 lung", "value": 108, "unit": "%"}, {"measurement": "growth", "setting": "A549/ATCC NSCLC", "value": 52.1, "unit": "%"}, {"measurement": "growth", "setting": "786-0 renal", "value": 75.9, "unit": "%"}, {"measurement": "growth", "setting": "COLO 205 colon", "value": 86.5, "unit": "%"}]}
{"smiles": "COc1ccc(-c2ccccc2)cc1C(=O)c1ccc(-c2ccccc2)cc1", "values": [{"measurement": "growth", "setting": "NCI-H23 lung", "value": 73.6, "unit": "%"}, {"measurement": "growth", "setting": "NCI-H226 lung", "value": 88.2, "unit": "%"}, {"measurement": "growth", "setting": "NCI-H322M lung", "value": 75.5, "unit": "%"}, {"measurement": "growth", "setting": "HOP-62 NSCLC", "value": 70.4, "unit": "%"}, {"measurement": "growth", "setting": "NCI-H460 lung", "value": 88.9, "unit": "%"}, {"measurement": "growth", "setting": "HOP-92 NSCLC", "value": 88.4, "unit": "%"}, {"measurement": "growth", "setting": "NCI-H522 lung", "value": 42.7, "unit": "%"}, {"measurement": "growth", "setting": "A549/ATCC NSCLC", "value": 63.7, "unit": "%"}, {"measurement": "growth", "setting": "786-0 renal", "value": 77.4, "unit": "%"}, {"measurement": "growth", "setting": "COLO 205 colon", "value": 82.5, "unit": "%"}]}
{"smiles": "CCCCn1c(=O)[nH]c(N)c(C(c2ccc(Cl)cc2)c2c(N)[nH]c(=O)n(CCCC)c2=O)c1=O", "values": [{"measurement": "growth", "setting": "NCI-H23 lung", "value": 53.9, "unit": "%"}, {"measurement": "growth", "setting": "NCI-H226 lung", "value": 58.7, "unit": "%"}, {"measurement": "growth", "setting": "NCI-H322M lung", "value": 63.6, "unit": "%"}, {"measurement": "growth", "setting": "HOP-62 NSCLC", "value": 59.1, "unit": "%"}, {"measurement": "growth", "setting": "NCI-H460 lung", "value": 32, "unit": "%"}, {"measurement": "growth", "setting": "HOP-92 NSCLC", "value": 54.7, "unit": "%"}, {"measurement": "growth", "setting": "NCI-H522 lung", "value": 37.9, "unit": "%"}, {"measurement": "growth", "setting": "A549/ATCC NSCLC", "value": 40.2, "unit": "%"}, {"measurement": "growth", "setting": "786-0 renal", "value": 41, "unit": "%"}, {"measurement": "growth", "setting": "COLO 205 colon", "value": 43.9, "unit": "%"}]}
{"smiles": "C=CCNCCCN1C(=O)c2ccc3c4c(ccc(c24)C1=O)C(=O)N(CCCNCC=C)C3=O", "values": [{"measurement": "growth", "setting": "NCI-H23 lung", "value": "-55.6% (active)"}, {"measurement": "growth", "setting": "NCI-H226 lung", "value": "-30.8% (active)"}, {"measurement": "growth", "setting": "NCI-H322M lung", "value": "-48.3% (active)"}, {"measurement": "growth", "setting": "HOP-62 NSCLC", "value": "-53% (active)"}, {"measurement": "growth", "setting": "NCI-H460 lung", "value": "-56.7% (active)"}, {"measurement": "growth", "setting": "HOP-92 NSCLC", "value": "-21.6% (active)"}, {"measurement": "growth", "setting": "NCI-H522 lung", "value": "-77.3% (active)"}, {"measurement": "growth", "setting": "A549/ATCC NSCLC", "value": "-73.6% (active)"}, {"measurement": "growth", "setting": "786-0 renal", "value": "-31% (active)"}, {"measurement": "growth", "setting": "COLO 205 colon", "value": "-86.8% (active)"}]}
